In PubChem BioAssay (EPA / NIEHS):
Records with an inconclusive call do not appear. Activity calls are given as the source filed them. The calls were made as follows, unless noted: active = hit-call score of the fitted dose curve at least 0.9, where 1 is the maximum; inactive = score below 0.9.

Columns and labels:
[1] = CCTE_Harrill_HTTr_Viability_MCF7: CCTE's 6-hour Cell Viability Assessment for the High-Throughput Transcriptomics (HTTr) Platform, in MCF-7 cells cultured in DMEM + 10% fetal bovine serum, Harrill Lab (AID 2284010)
Method in brief: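 Eight-point concentration series, six-hour exposure. Propidium iodide exclusion imaged to assess membrane integrity as a cytotoxicity readout; bidirectional fitting was done with DMSO as negative control and activity baseline.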

[2] = CCTE_Harrill_HTTr_Apoptosis_MCF7: CCTE's 6-hour Apoptosis Assessment for the High-Throughput Transcriptomics (HTTr) Platform, in MCF-7 cells cultured in DMEM + 10% fetal bovine serum, Harrill Lab (AID 2284011)
Method in brief: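 High-content imaging of CellEvent Caspase 3/7 Green signal follows a six-hour exposure, with eight concentrations per chemical. MCF-7 cells grown in DMEM plus 10% fetal bovine serum; activity fitted in both directions against DMSO.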

[3] = CCTE_Harrill_HTTr_CellCount_MCF7: CCTE's Cell Proliferation Assessment for the High-Throughput Transcriptomics (HTTr) Platform, Harrill Lab (AID 2284012; active = hit-call score of the fitted dose curve at least 0.9, where 1 is the maximum;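 also: count of Hoechst-stained nuclei per well by high-content imaging in MCF-7 cells; cells exposed to compound for six hours; intended direction is loss of nuclei count meaning fewer cells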)
Method in brief: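 For this full-screen endpoint, MCF-7 cultures received eight compound dilutions for six hours. Well nuclei counts from Hoechst imaging were analyzed relative to DMSO.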

[4] = CCTE_Shafer_MEA_acute_firing_rate_mean: CCTE's Neural Acute Assay for Mean Firing Rate, Shafer Lab (AID 2284009);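 also: analyzed for loss of signal so actives lower firing rate relative to DMSO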
Method in brief: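 Spontaneous spiking of primary rat cortical networks, DIV 13/15, 37 C. Compound 0.03-40 uM, n ≥3 wells; 40 min baseline vs 40 min treated. Endpoint fitted in loss-of-signal direction against DMSO.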

[5] = CCTE_Shafer_MEA_acute_burst_number: CCTE's Neural Acute Assay for Single-Electrode Bursts, Shafer Lab (AID 2284013)
Method in brief: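 Burst totals were derived with adaptive spike detection (8x rms threshold) on filtered signals from rat cortical cultures; change relative to pre-treatment baseline after 40-min compound exposure (0.03-40 uM) was fitted in the negative direction against DMSO.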

[6] = CCTE_Shafer_MEA_acute_per_burst_spike_number_mean: CCTE's Neural Acute Assay for Average Number of Spikes Per Burst, Shafer Lab (AID 2284015);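 also: hits are decreases in mean spikes per burst versus baseline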
Method in brief: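 Read-out: percent change in mean spikes per burst, each well's post-exposure 40-min recording versus its own 40-min baseline. Rat cortical cultures, DIV 13 or 15, compounds 0.03-40 uM; DMSO is negative control, loss-of-signal fitting.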

[7] = CCTE_Shafer_MEA_acute_interburst_interval_mean: CCTE's Neural Acute Assay for Mean Interburst Interval, Shafer Lab (AID 2284016);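 also: percent change of mean interburst interval versus each well's own pre-dose baseline; curves fitted for decrease in interburst interval relative to DMSO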
Method in brief: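 Rat cortical cultures, DIV 13/15; 20 min equilibration, 40 min baseline, compound 0.03-40 uM, 40 min re-recording, 37 C. Spikes detected at 8x rms noise (300-5000 Hz band-pass). Endpoint: % change in interburst interval, fitted in loss direction vs DMSO.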

[8] = CCTE_Shafer_MEA_acute_burst_percentage_mean: CCTE's Neural Acute Assay for Percentage of Spikes in a Burst, Shafer Lab (AID 2284017);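 as to AC50: curve fitted for loss of signal so potency reflects decreased burst percentage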
Method in brief: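 Rat cortical cultures, DIV 13/15, 37 C. Spikes detected at 8x rms noise (300-5000 Hz band-pass). Burst spikes/total spikes averaged across electrodes per well; % change post- vs pre-treatment (40 min each), loss-of-signal fit vs DMSO.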

[9] = CCTE_Shafer_MEA_acute_burst_percentage_std: CCTE's Neural Acute Assay for Standard Deviation of Burst Percentage, Shafer Lab (AID 2284018);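 also: fitted in the negative direction so actives lower burst percentage SD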
Method in brief: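 Primary rat cortical neurons on 16-electrode MEA wells were recorded 40 min at baseline (DIV 13 or 15), then 40 min after compound (0.03-40 uM), at 37 C. Well value is SD across electrodes of spikes-in-bursts/total spikes; endpoint is percent change, DMSO-referenced.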

[10] = CCTE_Shafer_MEA_acute_per_network_burst_spike_number_mean: CCTE's Neural Acute Assay for Average Number of Spikes in a Network Burst, Shafer Lab (AID 2284019);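 as to AC50: curve fitted for loss of signal so actives reduce spikes per network burst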
Method in brief: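 Acute exposure of rat primary cortical networks (DIV 13/15) on MEAs; adaptive spike detection at 8x rms noise, 37 C. Percent change in spikes per network burst after 40 min with compound (0.03-40 uM), negative direction vs DMSO.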

[11] = CCTE_Shafer_MEA_acute_per_network_burst_spike_number_std: CCTE's Neural Acute Assay for Standard Deviation of Number of Spikes in a Network Burst, Shafer Lab (AID 2284020);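 also: fitted for decrease in spike-number SD versus DMSO so actives lower it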
Method in brief: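 Acute MEA exposure, rat cortical neurons, 0.03-40 uM. Per-well % change versus own baseline; DMSO as negative control.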

[12] = CCTE_Shafer_MEA_acute_per_network_burst_electrodes_number_mean: CCTE's Neural Acute Assay for Mean Number of Electrodes in a Network Burst, Shafer Lab (AID 2284021);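 also: curves fitted for decreases only so hits reduce electrodes per burst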
Method in brief: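 Percent change from baseline was computed as mean electrode count per network burst, comparing 40 min recordings before and during compound (0.03-40 uM) exposure. Cultures were rat cortical neurons at DIV 13 or 15, recorded on MEAs at 37 C with an adaptive 8x rms threshold.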

[13] = CCTE_Shafer_MEA_acute_network_burst_percentage: CCTE's Neural Acute Assay for Percentage of Network Bursts, Shafer Lab (AID 2284022);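 also: curves fitted for loss so actives lower network burst percentage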
Method in brief: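 Network burst percentage (spikes in network bursts divided by total spikes) recorded at 37 C over 40 min baseline and 40 min after compound, 0.03-40 uM, in rat cortical cultures at DIV 13 or 15. Analysed as percent change from baseline versus DMSO.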

[14] = CCTE_Shafer_MEA_acute_cross_correlation_area: CCTE's Neural Acute Assay for Area of Cross Correlation, Shafer Lab (AID 2284024);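 also: area under pooled inter-electrode spike cross-correlation near zero lag as percent change from own baseline; curves fitted for loss of cross-correlation area so actives lower synchrony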
Method in brief: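 Percent change in well-wide cross-correlation area (window around zero lag) between 40 min baseline and 40 min post-compound recordings, 37 C; rat cortical cultures on MEA at DIV 13 or 15, dosed 0.03-40 uM, wells needing >/= 10 active electrodes.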

[15] = CCTE_Shafer_MEA_acute_cross_correlation_HWHM: CCTE's Neural Acute Assay for Cross Correlation at Half Width at Half Maximum, Shafer Lab (AID 2284026);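 also: percent change per well from pre-dose baseline in spike cross-correlogram half width; hits are a decrease in cross-correlogram half width relative to DMSO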
Method in brief: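 Per-well percent change in cross-correlogram half width at half maximum, derived from 40-min recordings before and after compound (0.03-40 uM) at 37 C. Cultures were rat cortical neurons, DIV 13 or 15, with adaptive spike detection at 8x rms.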

[16] = CCTE_Shafer_MEA_acute_synchrony_index: CCTE's Neural Acute Assay for Synchrony, Shafer Lab (AID 2284027);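 also: network synchrony index of spontaneous spiking in primary rat cortical neurons on MEAs; fitted for loss of signal so actives lower synchrony relative to DMSO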
Method in brief: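 Acute exposure of rat primary cortical neurons (DIV 13 or 15) at 0.03-40 uM. Synchrony index, 40 min before vs after, as % change relative to DMSO control.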

[17] = CCTE_Deisenroth_AIME_96WELL_CTox_Active: Cytotoxicity Assessment (CTOX) in CCTE's 96-well Estrogen Receptor Transactivation Assay with AIME metabolic competence (metabolism positive), Deisenroth Lab (AID 2284028; active = hit-call score of the fitted dose curve at least 0.9, where 1 is the maximum)
Method in brief: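 Cytotoxicity in VM7Luc4E2 breast cells after 24 h exposure to medium from a 2 h metabolic pre-incubation with induced rat hepatic S9 in alginate microspheres; fluorescent live-cell protease readout, 10-point series 0.002–200 uM, n=4.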

Measured: AC50

COc1ccc([N+](=O)[O-])cc1N
inactive: [1] | [2] | [3]

CC(=O)NC1(c2cccc(F)c2)CCN(CC[C@@]2(c3ccc(Cl)c(Cl)c3)CN(c3ccccc3)C(=O)CO2)CC1
inactive: [2] | [3] | [6] | [7] | [10] | [11] | [12]
active: [4] 1.47 µM | [5] 1.24 µM | [8] 8.94 µM | [9] 20 µM | [13] 8.3 µM | [14] 1.03 µM | [15] 20 µM | [16] 9.53 µM

CCCCCCCCOC(=O)CCCCCCCCC(=O)OCCCCCCCC
inactive: [1] | [2] | [3]

CCCCC(CC)COC(=O)CCCCC(=O)OCc1ccccc1 (stereo not given)
inactive: [1] | [2] | [3]

O=c1c(-c2ccc(O)cc2)coc2cc(O)ccc12
active: [10] 4.06 µM | [15] 24.4 µM | [16] 12.2 µM
not listed: [1]
inactive: all other assays above

OCCC(F)(F)C(F)(F)C(F)(F)C(F)(F)C(F)(F)C(F)(F)C(F)(F)C(F)(F)F
not listed: [1] | [3] | [17]
inactive: all other assays above

CN1CCC[C@H]1c1cccnc1
active: [5] 0.0479 µM | [14] 0.7 µM
not listed: [1] | [2] | [3] | [17]
inactive: all other assays above

O=C(OCCOCCOC(=O)c1ccccc1)c1ccccc1
inactive: [1] | [2] | [3]

O=C(O)c1ccccc1C(c1ccc(O)cc1)c1ccc(O)cc1
active: [8] 20 µM | [10] 20 µM | [14] 20 µM | [16] 7.86 µM
not listed: [1] | [3] | [17]
inactive: all other assays above

CC[C@H](C)[C@@H](C(=O)O)n1sc2ccccc2c1=O
inactive: [1] | [2] | [3]

O=[N+]([O-])c1ccc(O)cc1
inactive: [1] | [2] | [3]

CCCCCCCCCCCCN1CCCC1=O
not listed: [1] | [17]
inactive: all other assays above

COC(=O)CCCCC(=O)OC
inactive: [1] | [2] | [3]

OC1CCC(C2CCCCC2)CC1 (stereo not given)
active: [4] 20 µM | [8] 27.3 µM | [15] 30 µM
not listed: [1] | [17]
inactive: all other assays above

CN(C)C=O
not listed: [1] | [2] | [3] | [17]
inactive: all other assays above

Oc1cc2ccccc2c2ccccc12
not listed: [1] | [17]
inactive: all other assays above

CCc1ccc(CCOc2ccc(CC3SC(=O)NC3=O)cc2)nc1 (stereo not given)
not listed: [17]
inactive: all other assays above

COCC(C)O (stereo not given)
inactive: [1] | [2] | [3]
